According to PubChem BioAssay (NCATS):
The source made the active and inactive calls. No rule for the calls is given here.

assay: qHTS assay for small molecule activators of the human pregnane X receptor (PXR) signaling pathway (AID 720659); details: DPX-2 HepG2 CYP3A4-luciferase, 24 h; series mostly up to 92.3 µM

Compound	outcome
CCCCCCc1ccc(-c2ccc(C#N)cc2)cc1	inactive
Nc1cnn([C@@H]2O[C@H](CO)[C@@H](O)[C@H]2O)c(=O)n1	inactive
CCCCCCCCOc1ccc(C(=O)O)cc1	inactive
CC(C)OCC1CO1 (stereo not given)	inactive
C/C(Cl)=C/CCl	inactive
CCCCNCC	inactive
O=c1[nH]ncc2ccccc12	inactive
O=[N+]([O-])c1cccc(I)c1	inactive
c1ccc2c(c1)ccc1ccccc12	inactive
Cc1ccc(C(=O)O)cc1[N+](=O)[O-]	inactive
COc1ccc([N+](=O)[O-])cc1N	inactive
OCC(CO)(CBr)CBr	inactive
Nc1cc(C(=O)O)c(O)c(S(=O)(=O)O)c1	inactive
Oc1ccc2c(c1)OCO2	inactive
c1ccncc1	inactive
CC(=O)OC1CC(C)OC(C)O1 (stereo not given)	inactive
O=C(OCc1ccccc1)c1ccccc1O	inactive
C/C=C/C=C/C=O	inactive
c1c[nH]cn1	inactive
O=C(O)/C=C/c1ccc(/C=C/C(=O)O)cc1	inactive
CCCCOC(=O)COc1ccc(Cl)cc1Cl	inactive
CC(=O)OC(C(=O)c1ccccc1)c1ccccc1 (stereo not given)	inactive
CCCCCCN	inactive
CC(=O)Nc1cccc(C)c1	inactive
COc1ccc(C)cc1N	inactive
C[C@@H]1CC2(OC(O)[C@]3(C)O[C@H]23)O[C@H]2C[C@@]3(C)[C@@H]4CC[C@H]5C(C)(C)C(O[C@@H]6OC[C@@H](O)[C@H](O)[C@H]6O)CC[C@@]56C[C@@]46CC[C@]3(C)[C@@H]12 (stereo not given in full)	inactive
O=[N+]([O-])c1ccccc1Nc1ccccc1	inactive
C=CC1CO1 (stereo not given)	inactive
COc1cc(-c2ccc(N=C=O)c(OC)c2)ccc1N=C=O	inactive
CCOC(=O)C1OC1c1ccccc1 (stereo not given)	inactive
